# Screening results (PubChem)
# SW480 rereplic: A quantitative high throughput screen for small molecules that induce DNA re-replication in SW480 colon adenocarcinoma cells; SW480 DNA re-replication, Hoechst DNA content imaging, 48 h; Potency, µM (highest dose often 46.1 µM), for the others: at the highest dose re-replication activation, usual class: activators; 340,000 tested, 1.8% active; AID 624297, 2012; note: % of control where 0% means no effect; nearly all actives have a fitted effect of over 55% in size
#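 Hoechst fluorescence of nuclei (405 nm excitation, 500-530 nm emission) measured by plate-scanning imager after 48 hr compound exposure at 37 C; re-replication scored as increased number of nuclei with elevated intensity.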
# PINK1 expr mod: A Quantitative High throughput Screen to Identify Chemical Modulators of PINK1 Expression; Potency, µM (top dose mostly 76.6 µM), inactives show top-dose activation (PINK1 increase), usual class: activators; 410,000 tested, 0.2% active; AID 624263, 2012; PINK1 immunofluorescence, high-content cytometry, 24 h; active = well fitted activation curve with a large enough effect; inconclusive = small, poorly fitted or top-dose-only effect; cell line not stated here; note: % of control where 0% means no effect; nearly all actives have a fitted effect of over 65% in size
#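 A stable cell line was treated with compounds at 5 concentrations for 24 hours, with CCCP as control. PINK1 levels and mitochondrial localization were measured by immunofluorescence with mitochondrial, cell and nuclear markers after fixation, read by laser-scanning cytometry.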
# KB-V1 cytotox: qHTS assay for MDR1-selective chemotherapeutics: Primary screen using the drug-selected MDR subline cells KB-V1; Potency, µM (series often up to 46.1 µM), most hits filed as cytotoxic; 400,000 tested, 3.4% active; AID 1347076, 2019; KB-V1 MDR cells viability, CellTiter-Glo, 72 h; note: % is set by controls: 0 for no effect and ±100 for the full control effect; nearly all actives have a fitted effect of over 60% in size
#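 In this primary screen, KB-V1 cells overexpressing P-gp are incubated with library compounds (lowest to highest concentration) for 72 h at 37 degrees C before a luminescent ATP viability read.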
# KB-3-1 tox: qHTS assay for MDR1-selective chemotherapeutics: Primary screen using the parental adenocarcinoma cell KB-3-1; KB-3-1 viability, CellTiter-Glo ATP luminescence, 72 h; Potency, µM (series often up to 46.1 µM), hits mostly cytotoxic; 400,000 tested, 1.4% active; AID 1347075, 2019; note: % is set by controls: 0 for no effect and ±100 for the full control effect; nearly all actives have a fitted effect of over 60% in size
#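 KB-3-1 parental drug-naive adenocarcinoma cells in DMEM/10% FBS, incubated 72 h at 37 C with pin-transferred compounds across a concentration series. Viability by CellTiter-Glo luminescence; concentration-response curves fitted after normalization.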
# MCF10A rerep: A quantitative high throughput screen for small molecules that induce DNA re-replication in MCF 10a normal breast cells; MCF 10A DNA re-replication, Hoechst nuclear intensity, 48 h; Potency, µM (highest dose often 46.1 µM), inactives show at the top dose activity, positive = re-replication, actives largely listed as activators; 350,000 tested, 2.9% active; AID 624296, 2012; note: % of control where 0% means no effect; nearly all actives have a fitted effect of over 50% in size
# TSG101-PTAP inh: qHTS Assay for Iinhibitors of HIV-1 Budding by Blocking the Interaction of PTAP/TSG101; Tumor susceptibility gene 101 protein (Homo sapiens), Q99816; Fluorescence polarization, FITC-PTAP peptide / Tsg101 binding; Potency, µM (titrated, usually from 115 µM), inactives show at the top dose activity change, negative = inhibition, usual class: inhibitors; 340,000 tested, under 10 active; AID 493005, 2010; active = well fitted inhibition curve with a large enough effect in the main read-out, with a control signal flat, not every such curve was filed as active; inconclusive = small, poorly fitted or top-dose-only effect, or effect the other way, or a change in a side signal; inactive = no such curve, though single readings can be large or run the other way; note: % of control where 0% means no effect
# Target sequence (Q99816 whole entry, looked up): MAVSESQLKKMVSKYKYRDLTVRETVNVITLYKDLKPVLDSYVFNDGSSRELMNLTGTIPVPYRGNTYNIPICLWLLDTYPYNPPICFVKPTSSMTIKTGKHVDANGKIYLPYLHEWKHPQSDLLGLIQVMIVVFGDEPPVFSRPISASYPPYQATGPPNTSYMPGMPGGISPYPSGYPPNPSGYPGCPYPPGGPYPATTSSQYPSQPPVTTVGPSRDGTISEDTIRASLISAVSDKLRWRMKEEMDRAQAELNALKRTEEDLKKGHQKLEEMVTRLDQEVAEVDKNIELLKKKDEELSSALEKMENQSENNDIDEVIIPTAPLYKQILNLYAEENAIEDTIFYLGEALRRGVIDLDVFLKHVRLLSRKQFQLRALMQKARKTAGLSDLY
#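 Compounds were pin-transferred onto Tsg101 binding domain (10 uM final) in HEPES pH 7.5 buffer, then FITC-PTAP peptide was added at 50 nM final. After 20 min at RT, polarization reported peptide displacement across a qHTS concentration series.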
# Active calls of the source: *; i = inactive; ? = inconclusive; nt = no result given; [ ] = another dose, or the depositor's remark. Sampled rows, rich in hits. Any-hit rate of the full collection: about 6.8%. Unless noted, calls come from the whole dose curve; as a rule, active = well fitted curve in the direction sought with a large enough effect; inconclusive = small, poorly fitted or top-dose-only effect, or another doubt; inactive = no such curve, though single readings can be large; an effect the other way counts as inactive or inconclusive. Potency is the fitted concentration of half-maximal effect.
SMILES,SW480 rereplic,PINK1 expr mod,KB-V1 cytotox,KB-3-1 tox,MCF10A rerep,TSG101-PTAP inh
Cc1nn(C)cc1CN(C)C(=O)c1nn2c(c1Br)NC(c1cccs1)CC2C(F)(F)F (stereo not given),0%,0%,i,i,13%,1%
COc1ccc(S(=O)(=O)N(C)CC(=O)Nc2c(F)cccc2F)cc1,18µM*,3%[38.3 µM],?,i,8.2µM*,0%
COc1cc(NC(=O)COC(=O)c2n[nH]c3ccccc23)c(C)cc1[N+](=O)[O-],-1%,45µM*,i,i,-5%,-10%
CC(C)(C)NC(=O)COC(=O)c1c2c(nc3ccccc13)CCC2,-8%,2%,?,i,5%,3%
O=C(Cc1cccs1)Nc1ccc(Cl)c(S(=O)(=O)N2CCOCC2)c1,5.8µM*,3%,?,i,-15%,-5%
Nc1nc(-c2ccc(Cl)cc2)nnc1-c1ccc(Br)cc1,-1%,45µM*,i,i,-3%,4%
O=c1c2ccccc2n(Cc2c(F)cccc2Cl)c(=O)n1Cc1ccccc1,nt,0%,i,i,nt,nt
CC(C)Oc1ccc(C(=O)/C=C2/C(=O)Nc3ccccc32)cc1,?,0%,i,?,?,1%
Cn1nc(C(C)(C)C)cc1C(=O)N1CCCCC1c1cc(C(=O)NCc2ccc(F)cc2)no1 (stereo not given),nt,3%,4.1µM*,?,nt,nt
COc1cc(C(=O)Nc2c(C)cc(C)cc2C)c([N+](=O)[O-])cc1OC,1%,-1%,21µM*,i,4%,-8%
COc1ccc(-n2nc3c(c2NC(=O)C(C)Cl)CSC3)cc1 (stereo not given),2%,0%,i,i,14%,-3%
Cc1ccccc1NC(=O)c1ccc(F)c(S(=O)(=O)N2CCN(c3ccccc3F)CC2)c1,nt,-1%,nt,nt,nt,nt
O=C1CCSC2(C(=O)N(Cc3ccccc3)c3ccccc32)N1c1ccccc1 (stereo not given),nt,-1%,i,i,nt,nt
O=C(NCCCc1ccccc1)c1cnc2n(c1=O)CCS2,-8%,0%[38.3 µM],15µM*,i,-7%,0%
O=C(CN1c2ccccc2Sc2ccccc21)NNC(=O)Nc1cccc(Cl)c1,?,1%,i,?,23µM*,-3%
Cn1c(Cn2c(=O)sc3ccccc32)nnc1SCC(=O)N1CCOCC1,-5%,0%,i,i,-2%,-2%
Cc1[nH]c2ccc(-c3nnc(SCC(=O)c4ccccc4F)o3)cc2c1C,4%,-2%,21µM*,i,16µM*,2%
COc1ccc(/C=C2\CN(Cc3ccccc3)C/C(=C\c3ccc(OC)cc3)C2=O)cc1,nt,-2%,?,?,8.2µM*,0%
O=C(Nc1ccccn1)c1sc2ccccc2c1Cl,nt,nt,i,i,nt,nt
O=[N+]([O-])c1cccc(S(=O)(=O)NCc2ccncc2)c1,-2%,-1%,?,i,-8%,-1%
C=CCOc1c(OC)cc(/C=N/Nc2cccc(C(=O)O)c2)c(Br)c1Br,2.1µM*,3%,i,i,21µM*,-2%
COc1ccc(/C=C(\C#N)c2nc3ccc(C)cc3[nH]2)cc1Oc1ccc(C(F)(F)F)cc1[N+](=O)[O-],?,?,?,i,23µM*,?
CCOC(=O)C1CCCN(C(=O)Cn2nc(CC)n3c(cc4occc43)c2=O)C1 (stereo not given),nt,0%,i,i,nt,nt
